PubChem BioAssay (NCI)
Compounds without any hit were thinned out: in the full panel of roughly 83,000, 20% have a hit.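 For each line, cells grew in 96-well plates with the test compound present at a single concentration for 48 hours.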 The source made the active and inactive calls. How the source made its calls: active means growth percent below 10; inactive means the rest.

Assays:
Assay in all cases: NCI-60 one-dose screen, 48 h (100 = growth as untreated, 0 = no growth, -100 = all killed)
Conditions in all cases: 10 µM unless noted
HCT-15 colon = test system: HCT-15 colon
HT29 colon = test system: HT29 colon
SNB-75 CNS = test system: SNB-75 CNS
SNB-19 CNS = test system: SNB-19 CNS
U251 CNS = test system: U251 CNS
PC-3 prostate = test system: PC-3 prostate
SK-MEL-5 melanoma = test system: SK-MEL-5 melanoma
UACC-62 melanoma = test system: UACC-62 melanoma
LOX IMVI melanoma = test system: LOX IMVI melanoma
SK-MEL-28 melanoma = test system: SK-MEL-28 melanoma
SK-MEL-2 melanoma = test system: SK-MEL-2 melanoma
EKVX NSCLC = test system: EKVX NSCLC
SN12C renal = test system: SN12C renal
UO-31 renal = test system: UO-31 renal
TK-10 renal = test system: TK-10 renal
ACHN renal = test system: ACHN renal
CAKI-1 renal = test system: CAKI-1 renal
A498 renal = test system: A498 renal
CCRF-CEM leukemia = test system: CCRF-CEM leukemia
MOLT-4 leukemia = test system: MOLT-4 leukemia

Measured: growth

O=C1/C(=C/c2ccccc2[N+](=O)[O-])COc2ccc(O)cc21
inactive: SNB-75 CNS 43.2% | SNB-19 CNS 62.7% | SK-MEL-5 melanoma 59.1% | SK-MEL-2 melanoma 57.1% | EKVX NSCLC 54.7% | TK-10 renal 27.4% | A498 renal 85.8%
active: HCT-15 colon -8.7% | HT29 colon -20.8% | U251 CNS 7.41% | PC-3 prostate 4.19% | UACC-62 melanoma 2.16% | LOX IMVI melanoma -66.1% | SK-MEL-28 melanoma -5.79% | SN12C renal -17.2% | UO-31 renal -68.7% | ACHN renal -13.5% | CAKI-1 renal -15.3% | CCRF-CEM leukemia 0.864% | MOLT-4 leukemia 4.74%

COc1ccc2cc(Cn3cc[n+](Cc4ccc5ccccc5c4)c3)ccc2c1
inactive: HCT-15 colon 95.7% | SNB-75 CNS 18.9% | SNB-19 CNS 31.6% | U251 CNS 16.1% | PC-3 prostate 19% | UACC-62 melanoma 15.2% | LOX IMVI melanoma 28.4% | SK-MEL-28 melanoma 11.7% | EKVX NSCLC 50.5% | SN12C renal 16.9% | UO-31 renal 84.4% | ACHN renal 98.8% | CAKI-1 renal 96% | A498 renal 74.7% | CCRF-CEM leukemia 20.2% | MOLT-4 leukemia 17.2%
active: HT29 colon -33.5% | SK-MEL-5 melanoma -24% | SK-MEL-2 melanoma -15.8% | TK-10 renal 9.68%

COc1cccc2c(N=NC(=O)c3ccc(S(N)(=O)=O)cc3)c(O)[nH]c12
inactive: HCT-15 colon 98.8% | HT29 colon 106% | SNB-75 CNS 95.1% | SNB-19 CNS 97.1% | U251 CNS 101% | PC-3 prostate 99.1% | SK-MEL-5 melanoma 99.4% | UACC-62 melanoma 99.8% | LOX IMVI melanoma 99.5% | SK-MEL-28 melanoma 112% | SK-MEL-2 melanoma 112% | EKVX NSCLC 98.4% | SN12C renal 98.3% | UO-31 renal 76.7% | TK-10 renal 108% | ACHN renal 105% | CAKI-1 renal 93.6% | A498 renal 94.8% | CCRF-CEM leukemia 112% | MOLT-4 leukemia 109%

O=C(c1ccc(Cl)cc1Cl)N1c2ccccc2Sc2ccccc21
inactive: HCT-15 colon 29.6% | HT29 colon 47.5% | SNB-75 CNS 59.6% | SNB-19 CNS 57.3% | U251 CNS 33.1% | PC-3 prostate 44% | SK-MEL-5 melanoma 34.6% | UACC-62 melanoma 43.1% | LOX IMVI melanoma 23.9% | SK-MEL-28 melanoma 65.4% | SK-MEL-2 melanoma 88.7% | EKVX NSCLC 75.7% | SN12C renal 66.9% | UO-31 renal 65.3% | TK-10 renal 73.3% | ACHN renal 60.7% | CAKI-1 renal 50.5% | CCRF-CEM leukemia 57.2% | MOLT-4 leukemia 26.4%

Cc1nn(-c2ccccc2)c(/N=C/N(C)C)c1/C=C/C(=O)c1ccc(Cl)cc1
inactive: HCT-15 colon 62.7% | HT29 colon 95.4% | SNB-75 CNS 91.6% | SNB-19 CNS 100% | U251 CNS 95.1% | PC-3 prostate 85.9% | SK-MEL-5 melanoma 89.3% | UACC-62 melanoma 88.3% | LOX IMVI melanoma 49% | SK-MEL-28 melanoma 89.6% | SK-MEL-2 melanoma 99.4% | EKVX NSCLC 77.4% | SN12C renal 82.5% | UO-31 renal 78.1% | TK-10 renal 104% | ACHN renal 102% | CAKI-1 renal 50.4% | A498 renal 92.6% | CCRF-CEM leukemia 66.6% | MOLT-4 leukemia 60.9%

CCOC(=O)c1c(NC(=O)c2ccc(OC)cc2)sc2c(CN(C)C)c(O)ccc12
active: SK-MEL-28 melanoma -30.4% | ACHN renal 6.26%
inactive: HCT-15 colon 52.5% | HT29 colon 13.9% | SNB-75 CNS 67.7% | SNB-19 CNS 89% | U251 CNS 79.5% | PC-3 prostate 78.9% | SK-MEL-5 melanoma 81.3% | UACC-62 melanoma 95.7% | LOX IMVI melanoma 61.3% | SK-MEL-2 melanoma 105% | EKVX NSCLC 95.9% | SN12C renal 77.5% | UO-31 renal 88.8% | TK-10 renal 94.4% | CAKI-1 renal 72.3% | A498 renal 68.9% | CCRF-CEM leukemia 56.6% | MOLT-4 leukemia 61.2%

COc1cccc(/C=C/C(=O)c2cc3c(N)c(C(=O)Nc4ccccc4C)sc3nc2C)c1
active: HCT-15 colon 8.29% | HT29 colon -5.29% | U251 CNS 7.49% | LOX IMVI melanoma -65.9% | CCRF-CEM leukemia 9.22%
inactive: SNB-75 CNS 12.8% | SNB-19 CNS 11.4% | PC-3 prostate 45.3% | SK-MEL-5 melanoma 52.4% | UACC-62 melanoma 33.6% | SK-MEL-28 melanoma 70.9% | SK-MEL-2 melanoma 27.3% | EKVX NSCLC 91.7% | SN12C renal 13.9% | UO-31 renal 38.5% | TK-10 renal 74.1% | ACHN renal 56.1% | CAKI-1 renal 32.2% | A498 renal 75.7% | MOLT-4 leukemia 32.6%

NC(=S)N/N=C/c1cn(-c2ccccc2)nc1-c1cc2ccccc2oc1=O
active: SNB-75 CNS 8.48%
inactive: HCT-15 colon 28.2% | HT29 colon 14.7% | SNB-19 CNS 56.6% | U251 CNS 45.2% | PC-3 prostate 67.5% | SK-MEL-5 melanoma 46.3% | UACC-62 melanoma 34.2% | LOX IMVI melanoma 46.3% | SK-MEL-28 melanoma 69.7% | SK-MEL-2 melanoma 39.2% | EKVX NSCLC 75.3% | SN12C renal 63.1% | UO-31 renal 50.7% | TK-10 renal 77.2% | ACHN renal 77.4% | CAKI-1 renal 44.1% | CCRF-CEM leukemia 53.7%

CCCCC(=O)Nc1ncc(Cc2ccccc2Cl)s1
inactive: HCT-15 colon 24.8% | HT29 colon 11% | SNB-75 CNS 25.3% | SNB-19 CNS 48.7% | U251 CNS 32% | PC-3 prostate 68.8% | SK-MEL-5 melanoma 37.6% | UACC-62 melanoma 32.4% | LOX IMVI melanoma 40.2% | SK-MEL-28 melanoma 57.7% | SK-MEL-2 melanoma 55.8% | EKVX NSCLC 57.6% | SN12C renal 42.4% | UO-31 renal 44.6% | TK-10 renal 62.8% | ACHN renal 61.4% | CAKI-1 renal 37.8% | A498 renal 48.5% | CCRF-CEM leukemia 57.3% | MOLT-4 leukemia 28.5%

C/C(=C(/c1ccc(Cl)cc1)c1ccc(OCCCN(C)C)cc1)c1ccc(Cl)cc1
inactive: HCT-15 colon 50.4% | HT29 colon 16.3% | SNB-75 CNS 96.4% | SNB-19 CNS 97.3% | U251 CNS 75.9% | PC-3 prostate 84.8% | SK-MEL-5 melanoma 93.8% | UACC-62 melanoma 109% | LOX IMVI melanoma 78.1% | SK-MEL-28 melanoma 99.5% | SK-MEL-2 melanoma 98.5% | EKVX NSCLC 98.4% | SN12C renal 93.9% | UO-31 renal 72.7% | TK-10 renal 103% | ACHN renal 104% | CAKI-1 renal 87.3% | A498 renal 94.8% | CCRF-CEM leukemia 73.3% | MOLT-4 leukemia 71.7%

CCN(CC)S(=O)(=O)c1ccc(S(=O)(=O)N2CCC[C@@H](C(=O)N3CCN(C(=O)OC(C)(C)C)CC3)C2)cc1
inactive: HCT-15 colon 91.8% | HT29 colon 91.5% | SNB-75 CNS 48.7% | SNB-19 CNS 68.8% | U251 CNS 81.6% | PC-3 prostate 77.5% | SK-MEL-5 melanoma 18.2% | UACC-62 melanoma 62.4% | LOX IMVI melanoma 58% | SK-MEL-28 melanoma 97.6% | SK-MEL-2 melanoma 101% | EKVX NSCLC 54.9% | SN12C renal 87.4% | UO-31 renal 73.6% | TK-10 renal 78.6% | ACHN renal 71.4% | CAKI-1 renal 52.1% | A498 renal 27.8% | CCRF-CEM leukemia 66.9% | MOLT-4 leukemia 60.8%

O=C1/C(=C/c2ccccc2)CN(C(=O)c2cccnc2)C/C1=C\c1ccccc1
active: HCT-15 colon -5.39% | HT29 colon -34% | SNB-19 CNS 6.39% | U251 CNS -23.8% | PC-3 prostate -17.6% | SK-MEL-5 melanoma -39.1% | UACC-62 melanoma -46.2% | LOX IMVI melanoma -84% | SK-MEL-28 melanoma -9.39% | SN12C renal 6.72% | UO-31 renal -54.5% | ACHN renal -15.7% | CAKI-1 renal 5.87% | CCRF-CEM leukemia -15% | MOLT-4 leukemia 0.998%
inactive: SNB-75 CNS 81.6% | SK-MEL-2 melanoma 89.6% | EKVX NSCLC 30.2% | TK-10 renal 20.7% | A498 renal 65.3%

CC1=NN(c2ccc(Cl)cc2)CC1(C)N=O (stereo unspecified)
inactive: HCT-15 colon 27.4% | HT29 colon 28.3% | SNB-75 CNS 75.7% | SNB-19 CNS 97.9% | U251 CNS 91.5% | PC-3 prostate 91.9% | SK-MEL-5 melanoma 95.4% | UACC-62 melanoma 88.2% | LOX IMVI melanoma 28.1% | SK-MEL-28 melanoma 90.4% | SK-MEL-2 melanoma 105% | EKVX NSCLC 70.1% | SN12C renal 88.4% | UO-31 renal 32.8% | TK-10 renal 105% | ACHN renal 15.2% | CAKI-1 renal 60.4% | CCRF-CEM leukemia 34% | MOLT-4 leukemia 44.6%

Cc1ccc(-c2nc(C(Cl)Cl)nc3cc(C)nn23)cc1
inactive: SNB-19 CNS 25.1% | PC-3 prostate 44.9% | SK-MEL-5 melanoma 44.8% | UACC-62 melanoma 59.5% | LOX IMVI melanoma 52% | SK-MEL-28 melanoma 38.4% | SK-MEL-2 melanoma 65.5% | SN12C renal 40.5% | UO-31 renal 51.3% | TK-10 renal 29% | CCRF-CEM leukemia 32.5% | MOLT-4 leukemia 16.7%
active: HCT-15 colon -2.36% | HT29 colon 3.2% | SNB-75 CNS -11.5% | U251 CNS 4.27% | EKVX NSCLC 5.75% | ACHN renal -45% | CAKI-1 renal -14.2% | A498 renal -2.75%

COc1ccc(/C=C/C(=O)c2cc3c(N)c(C(=O)Nc4ccccc4C)sc3nc2C)cc1
inactive: HCT-15 colon 15.2% | PC-3 prostate 25% | SK-MEL-5 melanoma 17.7% | UACC-62 melanoma 16.9% | LOX IMVI melanoma 18.7% | SK-MEL-28 melanoma 51.3% | SK-MEL-2 melanoma 14.5% | EKVX NSCLC 43.3% | SN12C renal 26.4% | UO-31 renal 40.4% | TK-10 renal 32% | ACHN renal 38.7% | CAKI-1 renal 23.3% | A498 renal 16.7% | CCRF-CEM leukemia 16.4% | MOLT-4 leukemia 27.6%
active: HT29 colon -27.6% | SNB-75 CNS -0.543% | SNB-19 CNS 6.45% | U251 CNS 9.39%

Cc1nc2sc(C(=O)Nc3ccccc3)c(N)c2cc1C(=O)/C=C/c1ccccc1
inactive: SK-MEL-5 melanoma 11.7% | SK-MEL-28 melanoma 30.9% | SK-MEL-2 melanoma 18.4% | EKVX NSCLC 43.2% | MOLT-4 leukemia 15.3%
active: HCT-15 colon -32.1% | HT29 colon -63.9% | SNB-75 CNS -14% | SNB-19 CNS -40.8% | U251 CNS -71.7% | PC-3 prostate 6.68% | UACC-62 melanoma 0.799% | LOX IMVI melanoma -80% | SN12C renal -27.1% | UO-31 renal -82.6% | TK-10 renal -18.1% | ACHN renal 3.7% | CAKI-1 renal -54.1% | A498 renal 9.65% | CCRF-CEM leukemia 6.14%
